From PubChem BioAssay (NCATS) come the findings set out here.

A short description of assay [1]: Cell Viability - LYMP2-001 (AID 921).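 Note: series mostly up to about 92 µM; cells exposed to compound for 24 h at 37 °C; nearly all actives have a fitted effect of over 70% in size.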 Summed up:
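A lymphoblastoid cell line of human origin was treated with library compounds across a concentration series for 24 hours, and viable cell number was estimated from ATP-driven luciferase light output. Hill modeling gave AC50.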

A short description of assay [2]: Confirmation and Secondary Assay for Modulators of Hemoglobin Beta Chain Splicing at IVS2 705 locus (AID 930).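 Note: GFP fluorescence per well restored by corrected splicing of the IVS2-705 intron in EGFP.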 Note: potency is the fitted concentration of half-maximal effect. Summed up: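 HeLa EGFP-705 reporter; 500 cells/well, o/n 37C 5% CO2; cpd 2 d; 488 ex/500-520 em laser scan; total peak GFP intensity/well. Ref: 500 nM […] antisense PNA.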
Assay [3] is described as follows: MultiTox-Fluor Cytotoxicity Assay - LYMP1-001 - Dead Cells (AID 946). Put shortly:
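Cytotoxicity as increased dead-cell protease fluorescence (bis-AAF-R110, 485/520 nm), read 60 min after MultiTox-Fluor reagent. Human lymphoblastoid line exposed 16 h; Hill-fitted AC50, with DMSO as 0% and 15 uM tetraoctylammonium bromide as 100%.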

Assay [4] is described as follows: MultiTox-Fluor Cytotoxicity Assay - LYMP1-001 - Live Cells (AID 947).
Assay [5] in a line: qHTS Assay for Identification of Small Molecule Agonists for Thrombopoietin (TPO) Signaling Pathway (AID 917). Note: potency is the fitted concentration of half-maximal effect. Summed up: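 IL-3-dependent murine pro-B Ba/F3 cells, stably transfected with human TPO receptor and GpIIb-promoter luciferase, are incubated 24 hrs at 37 C with test compound and 26 pM TPO; luciferase signal is read after 10 min at room temperature.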
Assay [6] has as its target Pyruvate kinase (Leishmania mexicana) (UniProt Q27686). The assay can be described thus: qHTS Validation Assay for Inhibitors of Leishmania Mexicana Pyruvate Kinase (AID 945). Note: potency is the fitted concentration of half-maximal effect. Summed up: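 Substrate mix (0.5 mM PEP, 0.1 mM ADP, 7 mM MgCl2, 50 mM KCl, pH 7.2 imidazole) received compound by pin tool, then 0.2 nM LmPYK E451W. After 1 h at room temperature, PKLight was added and luminescence measured.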
(Quantitative high-throughput screening tests each substance at several concentrations.)

The nature of assay [7]: qHTS Assay for Identification of Small Molecule Agonists for NFkB Signaling Pathway (AID 928; calls by dose curve). The note with it: NFkB beta-lactamase reporter cells, blue/green ratio. The method, then: NIH Molecular Libraries Screening Centers Network [MLSCN]
NIH Chemical Genomics Center [NCGC]
The TNF alpha/NFkB signaling pathway was assayed in NFkB-bla cells (Invitrogen), a ME-180 cervical carcinoma line containing a stably integrated beta-lactamase reporter gene controlled by a NFkB response element. […] The assay was screened at the EC50 of TNF alpha activation to identify activators of TNF alpha/NFkB signaling.
NCGC Assay Protocol Summary:
Cells were trypsinized, washed in assay medium (AM, OPTI MEM with 0.5% fetal bovine serum, 0.1 mM nonessential amino acids, 1 mM sodium pyruvate, 10mM HEPES pH 7.3, 100U/ml penicillin, and 100 ug/ml streptomycin) and plated at 1000 cells/5 uL/well into black clear-bottom 1536 well plates. After an overnight incubation at 37 C and 5% CO2, 23 nL of compound were delivered by a pin tool, 1 uL of TNF alpha (10 pM final concentration in AM) was added and plates were incubated at 37 C for 5 hrs. One uL of LiveBLAzerTM detector mix (Invitrogen) was added, the plates incubated at room temperature for 2 hrs, and fluorescence intensity at 460 and 530 nm emission was measured at 405 nm excitation by an Envision (Perkin Elmer).

Assay [8] in a line: qHTS Assay for Identification of Small Molecule Antagonists for Thrombopoietin (TPO) Signaling Pathway (AID 918). Note: potency is the fitted concentration of half-maximal effect; nearly all actives have a fitted effect of over 60% in size. Conditions: TPO-dependent cell signaling reporter, antagonist mode. Summed up: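 First, Ba/F3 reporter cells expressing human TPO receptor were held overnight without IL-3. Next, compound and 26 pM TPO were added. After 24 hrs incubation at 37 C, luciferase luminescence under the Glycoprotein IIb promoter was recorded.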

The target in assay [9] is Muscarinic acetylcholine receptor M1 (Rattus norvegicus) (UniProt P08482). The assay can be described thus: qHTS Assay for Antagonists of Acetylcholine Muscarinic M1 Receptor: Kinetic Measurement of Intracellular Calcium Response (AID 943).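 Note: Fluo-4 calcium signal as peak divided by basal fluorescence over 4 min; series mostly up to about 35 µM; nearly all actives have a fitted effect of over 75% in size.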 Put shortly:
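Intracellular calcium flux, recorded with Fluo-4 in a kinetic plate reader, served as signal; the response to carbachol at EC80 (100 nM final) was taken as maximal over minimal fluorescence after a 10 min compound pre-incubation in rat M1-CHO cells.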

The target is the same in assay [10]. The assay can be described thus: qHTS Assay for Antagonists of Acetylcholine Muscarinic M1 Receptor: Measurement of IP-One Response (AID 944). Note: nearly all actives have a fitted effect of over 75% in size. Summed up: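 Steps: plate transfected CHO-M1 cells overnight; add test compound, 10 min; add carbachol (200 nM, EC80) in stimulation buffer with LiCl; incubate 30 min; add labelled IP1 tracer and anti-IP1 antibody in lysis buffer; read HTRF after 10 min.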

Results filed as inconclusive are left out. Active and inactive are the calls of the source. Unless noted, calls come from the whole dose curve; as a rule, active = well fitted curve in the direction sought with a large enough effect; inconclusive = small, poorly fitted or top-dose-only effect, or another doubt; inactive = no such curve, though single readings can be large; an effect the other way counts as inactive or inconclusive.

Pyruvate kinase (Leishmania mexicana), sequence (Q27686 2-499 E452W): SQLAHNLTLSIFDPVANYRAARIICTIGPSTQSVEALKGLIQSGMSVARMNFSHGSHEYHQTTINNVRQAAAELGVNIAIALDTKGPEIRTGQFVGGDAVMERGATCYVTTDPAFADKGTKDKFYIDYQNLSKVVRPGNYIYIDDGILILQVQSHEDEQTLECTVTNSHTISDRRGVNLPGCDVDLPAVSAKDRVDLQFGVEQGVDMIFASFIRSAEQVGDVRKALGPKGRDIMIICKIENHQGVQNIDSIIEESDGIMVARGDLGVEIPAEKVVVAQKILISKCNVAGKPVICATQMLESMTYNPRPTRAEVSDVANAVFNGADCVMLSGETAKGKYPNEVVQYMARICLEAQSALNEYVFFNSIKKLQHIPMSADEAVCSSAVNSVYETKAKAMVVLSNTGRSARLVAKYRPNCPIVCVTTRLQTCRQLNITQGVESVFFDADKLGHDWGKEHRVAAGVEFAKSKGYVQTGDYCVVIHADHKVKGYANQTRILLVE
Muscarinic acetylcholine receptor M1 (Rattus norvegicus), sequence (P08482 whole entry, looked up): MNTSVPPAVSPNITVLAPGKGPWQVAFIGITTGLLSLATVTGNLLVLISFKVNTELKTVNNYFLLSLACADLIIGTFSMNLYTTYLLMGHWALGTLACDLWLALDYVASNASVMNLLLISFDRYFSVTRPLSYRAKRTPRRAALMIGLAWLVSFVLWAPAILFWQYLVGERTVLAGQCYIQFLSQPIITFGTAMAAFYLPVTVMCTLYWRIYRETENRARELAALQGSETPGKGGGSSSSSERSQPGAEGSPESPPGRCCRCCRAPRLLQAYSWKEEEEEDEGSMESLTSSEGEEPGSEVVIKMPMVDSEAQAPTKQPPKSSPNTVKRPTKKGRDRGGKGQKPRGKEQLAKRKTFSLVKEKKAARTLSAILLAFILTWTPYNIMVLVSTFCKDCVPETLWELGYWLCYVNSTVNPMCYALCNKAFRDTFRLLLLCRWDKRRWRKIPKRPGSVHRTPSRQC

For `CCc1nc(N)nc(N)c1-c1ccc(Cl)cc1`, the Potency entry in assay [1], in assay [2], in [3] and in [4] was “inactive” throughout.
Take `NC(=NCc1ccccc1)NC(=O)c1nc(Cl)c(N)nc1N`: the Potency in assay [5] was 12.6 µM (active). Also, the Potency result in [2] and in [6] was “inactive” each time.
For `CC1(C)NC(=O)N(c2ccc([N+](=O)[O-])c(C(F)(F)F)c2)C1=O`, the Potency entry in assay [5], in assay [2] and in assay [6] was “inactive” each time.
Turning to `O=c1cc(N2CCOCC2)oc2c(-c3ccccc3)cccc12`, the Potency in assay [7] is 7.08 µM (active). Moreover, the Potency result in assay [6] was “inactive”.
On to `NCCCCNCCCN`, for which the Potency in [8] was 6.31 µM (active). For the same molecule, the Potency entry in assay [2], in [9] and in assay [6] was “inactive” in each case.
`COc1c2occc2cc2ccc(=O)oc12`: the Potency result in assay [1], in assay [2], in assay [3] and in assay [4] was “inactive” throughout.
As to `Cc1nc2n(c(=O)c1CCN1CCC(c3noc4cc(F)ccc34)CC1)CCCC2`, the Potency entry in [5] and in assay [6] was “inactive” in each case.
On to `Nc1nc(OCc2ccccc2)c2[nH]cnc2n1`, for which the Potency entry in [5], in [9], in assay [10] and in assay [6] was “inactive” in each case.
Take `COc1ccccc1N1CCN(CCN(C(=O)C2CCCCC2)c2ccccn2)CC1`: the Potency result in assay [5], in [9] and in assay [6] was “inactive” throughout.
For the molecule `CS(=O)(=O)OCCCCOS(C)(=O)=O`, the Potency entry in assay [1], in assay [2], in [3] and in [4] was “inactive” each time.
Turning to `O=C(O)c1cccnc1Nc1cccc(C(F)(F)F)c1`, the Potency entry in [5], in assay [2] and in assay [6] was “inactive” throughout.
`NNc1nncc2ccccc12`: the Potency in assay [5] is 0.0398 µM (active). The Potency entry in assay [2] was “inactive”.
As to `Cc1cccc(C#Cc2ccccc2)n1`, the Potency in assay [5] was 1 µM (active); in assay [6], 15.8 µM (active).
Turning to `CCN(CC)C(=S)SSC(=S)N(CC)CC`, the Potency in assay [8] is 0.398 µM (active). Besides, the Potency result in [2] and in assay [10] was “inactive” throughout.
For the molecule `CCCOc1ccc2nc(NC(=O)OC)[nH]c2c1`, the Potency result in assay [2] was “inactive”.
With `CC(=O)Nc1ccc(O)cc1`, the Potency result in assay [1], in [3] and in [4] was “inactive” throughout.
Turning to `O=C1c2ccccc2-c2n[nH]c3cccc1c23`, the Potency result in assay [9], in assay [10] and in assay [6] was “inactive” each time.
On to `O=c1oc2cc(O)ccc2s1`, for which the Potency result in [2] was “inactive”.
Turning to `O=C(c1ccccc1)c1ccc2n1CCC2C(=O)O` (configuration not stated), the Potency result in assay [2] is “inactive”.
On the same count and under the same terms, as for `CCN(CCO)CCCC(C)Nc1ccnc2cc(Cl)ccc12` (configuration not stated), the entry is “inactive”; as for `S=c1nc[nH]c2nc[nH]c12`, 6.31 µM (active); as for `CN1CCC(=C2c3ccccc3CCc3sccc32)CC1`, “inactive”.
As for `Cc1cc(C2CCCCC2)n(O)c(=O)c1`, in assay [2], the Potency entry was “inactive”.
On the same count and under the same terms, as for `O=C(NC(Cc1cc(=O)[nH]c2ccccc12)C(=O)O)c1ccc(Cl)cc1` (configuration not stated), the entry is “inactive”; as for `Cc1cccc(CN2CCN(C(c3ccccc3)c3ccc(Cl)cc3)CC2)c1` (configuration not stated), “inactive”.
Regarding `Oc1ccc(-c2nc(-c3ccc(F)cc3)c(-c3ccncc3)[nH]2)cc1`, the Potency result in assay [9], in [10] and in assay [6] was “inactive” each time.
As to `Cc1ncc([N+](=O)[O-])n1CC(C)O` (configuration not stated), the Potency entry in assay [2] is “inactive”.
As to `O=C1NC(=O)C(c2ccccc2[N+](=O)[O-])=C1Nc1ccc(O)c(Cl)c1`, the Potency entry in assay [9] and in [6] was “inactive” in each case.
Regarding `Nc1ccc(S(N)(=O)=O)cc1`, the Potency result in assay [2], in [3] and in assay [4] was “inactive” in each case.
Regarding `CCCCC(CC)COC(=O)C(C#N)=C(c1ccccc1)c1ccccc1` (configuration not stated), the Potency entry in assay [3] and in assay [4] was “inactive” throughout.
Turning to `Nc1cc(C(Cl)=C(Cl)Cl)c(S(N)(=O)=O)cc1S(N)(=O)=O`, in assay [2], the Potency result is “inactive”.
Still for that read-out and setting: with `Cc1cc2cc3c(C)cc(=O)oc3c(C)c2o1` the entry was “inactive”; with `Cc1cc2c(s1)Nc1ccccc1N=C2N1CCN(C)CC1`, “inactive”; with `O=C(O)c1cc(=O)c2c(OCC(O)COc3cccc4oc(C(=O)O)cc(=O)c34)cccc2o1`, “inactive”.
The same measure, in the same setting: with `O=C(O)c1cn(-c2ccc(F)cc2)c2cc(N3CCNCC3)c(F)cc2c1=O` the entry was “inactive”.
The same measure, in the same setting: with `CN1C(C(=O)Nc2ccccn2)=C(O)c2sccc2S1(=O)=O` the entry was “inactive”; with `CN(C)CCc1c[nH]c2ccc(Cn3cncn3)cc12`, “inactive”.
`CC(C)c1ccc2c(c1)c(SC(C)(C)C)c(CC(C)(C)C(=O)O)n2Cc1ccc(Cl)cc1`: the Potency result in assay [10] and in assay [6] was “inactive” in each case.
As to `O=c1ccc2ccc(O)c(O)c2o1`, the Potency entry in assay [9] and in assay [6] was “inactive” throughout.
In the case of `Cc1cc(O)c2c(c1)C(=O)c1cc(O)cc(O)c1C2=O`, the Potency entry in assay [9], in assay [10], in assay [6] and in [3] was “inactive” each time.
On to `Nc1nc(Cl)nc2c1ncn2[C@H]1C[C@H](O)[C@@H](CO)O1`, for which the Potency result in assay [2] was “inactive”.
`CC1(C)C(=O)N(CCN2CCC(C(=O)c3ccc(F)cc3)CC2)c2ccccc21`: in [6], the Potency entry is “inactive”.
As for `Cc1ccc(S(=O)(=O)NC(=O)NN2CC3CCCC3C2)cc1` (configuration not stated), the Potency result in assay [2] was “inactive”.
`O=c1c(O)c(-c2ccc(O)cc2O)oc2cc(O)cc(O)c12`: the Potency entry in [2], in assay [10] and in assay [6] was “inactive” each time.
As for `CC1Cc2ccccc2N1NC(=O)c1ccc(Cl)c(S(N)(=O)=O)c1` (configuration not stated), the Potency result in assay [2] was “inactive”.
Turning to `CC(=O)N1CCN(c2ccc(OC[C@H]3CO[C@](Cn4ccnc4)(c4ccc(Cl)cc4Cl)O3)cc2)CC1`, in assay [6], the Potency entry was “inactive”.
